# Assays:
# [1] = target: Leukocyte tyrosine kinase receptor (Homo sapiens) (UniProt P29376); settings: at 1 µM;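 also: each value is the mean inhibition of LTK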
# [2] = target: Tyrosine-protein kinase Lyn (Homo sapiens) (UniProt P07948); settings: at 0.1 µM
# [3] = target: Tyrosine-protein kinase Lyn (Homo sapiens) (UniProt P07948); settings: at 1 µM
# [4] = target: Tyrosine-protein kinase Lyn (Homo sapiens) (UniProt P07948); settings: at 0.1 µM; remark: listed apart in the source
# [5] = target: Tyrosine-protein kinase Lyn (Homo sapiens) (UniProt P07948); settings: at 1 µM; remark: listed apart in the source
# [6] = target: T1, Tyrosine-protein kinase Mer (Homo sapiens) (UniProt Q12866); settings: at 0.1 µM
# T1 sequence (whole entry): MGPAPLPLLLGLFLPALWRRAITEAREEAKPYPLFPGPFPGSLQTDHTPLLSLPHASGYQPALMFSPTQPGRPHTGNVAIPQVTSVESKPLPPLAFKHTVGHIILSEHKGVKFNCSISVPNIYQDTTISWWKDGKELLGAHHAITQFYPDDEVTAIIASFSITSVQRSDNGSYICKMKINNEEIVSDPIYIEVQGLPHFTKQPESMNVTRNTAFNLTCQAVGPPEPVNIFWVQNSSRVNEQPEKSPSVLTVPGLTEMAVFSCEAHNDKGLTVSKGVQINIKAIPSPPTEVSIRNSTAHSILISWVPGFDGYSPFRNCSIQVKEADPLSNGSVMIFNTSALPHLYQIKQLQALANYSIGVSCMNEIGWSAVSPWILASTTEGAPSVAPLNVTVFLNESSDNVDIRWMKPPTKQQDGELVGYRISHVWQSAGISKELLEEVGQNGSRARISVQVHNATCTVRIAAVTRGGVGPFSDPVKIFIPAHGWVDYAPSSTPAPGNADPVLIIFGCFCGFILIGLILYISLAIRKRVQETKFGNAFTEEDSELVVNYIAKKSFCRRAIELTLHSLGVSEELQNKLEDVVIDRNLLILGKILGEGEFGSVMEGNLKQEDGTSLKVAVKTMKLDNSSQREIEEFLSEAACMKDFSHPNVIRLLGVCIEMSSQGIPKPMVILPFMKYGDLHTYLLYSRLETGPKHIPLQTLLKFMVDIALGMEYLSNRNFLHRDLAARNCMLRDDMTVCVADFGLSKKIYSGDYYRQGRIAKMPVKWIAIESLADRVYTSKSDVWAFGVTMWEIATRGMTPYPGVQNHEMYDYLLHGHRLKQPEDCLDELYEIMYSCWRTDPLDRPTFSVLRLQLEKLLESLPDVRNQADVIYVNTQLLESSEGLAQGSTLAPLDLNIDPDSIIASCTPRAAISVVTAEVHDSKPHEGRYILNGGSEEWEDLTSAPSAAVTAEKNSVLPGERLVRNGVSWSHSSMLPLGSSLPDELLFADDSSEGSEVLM
# [7] = target: T1, Tyrosine-protein kinase Mer (Homo sapiens); settings: at 1 µM
# [8] = target: Hepatocyte growth factor receptor (Homo sapiens) (UniProt P08581); settings: at 0.1 µM
# Chain of Hepatocyte growth factor receptor (Homo sapiens) (P08581 whole entry): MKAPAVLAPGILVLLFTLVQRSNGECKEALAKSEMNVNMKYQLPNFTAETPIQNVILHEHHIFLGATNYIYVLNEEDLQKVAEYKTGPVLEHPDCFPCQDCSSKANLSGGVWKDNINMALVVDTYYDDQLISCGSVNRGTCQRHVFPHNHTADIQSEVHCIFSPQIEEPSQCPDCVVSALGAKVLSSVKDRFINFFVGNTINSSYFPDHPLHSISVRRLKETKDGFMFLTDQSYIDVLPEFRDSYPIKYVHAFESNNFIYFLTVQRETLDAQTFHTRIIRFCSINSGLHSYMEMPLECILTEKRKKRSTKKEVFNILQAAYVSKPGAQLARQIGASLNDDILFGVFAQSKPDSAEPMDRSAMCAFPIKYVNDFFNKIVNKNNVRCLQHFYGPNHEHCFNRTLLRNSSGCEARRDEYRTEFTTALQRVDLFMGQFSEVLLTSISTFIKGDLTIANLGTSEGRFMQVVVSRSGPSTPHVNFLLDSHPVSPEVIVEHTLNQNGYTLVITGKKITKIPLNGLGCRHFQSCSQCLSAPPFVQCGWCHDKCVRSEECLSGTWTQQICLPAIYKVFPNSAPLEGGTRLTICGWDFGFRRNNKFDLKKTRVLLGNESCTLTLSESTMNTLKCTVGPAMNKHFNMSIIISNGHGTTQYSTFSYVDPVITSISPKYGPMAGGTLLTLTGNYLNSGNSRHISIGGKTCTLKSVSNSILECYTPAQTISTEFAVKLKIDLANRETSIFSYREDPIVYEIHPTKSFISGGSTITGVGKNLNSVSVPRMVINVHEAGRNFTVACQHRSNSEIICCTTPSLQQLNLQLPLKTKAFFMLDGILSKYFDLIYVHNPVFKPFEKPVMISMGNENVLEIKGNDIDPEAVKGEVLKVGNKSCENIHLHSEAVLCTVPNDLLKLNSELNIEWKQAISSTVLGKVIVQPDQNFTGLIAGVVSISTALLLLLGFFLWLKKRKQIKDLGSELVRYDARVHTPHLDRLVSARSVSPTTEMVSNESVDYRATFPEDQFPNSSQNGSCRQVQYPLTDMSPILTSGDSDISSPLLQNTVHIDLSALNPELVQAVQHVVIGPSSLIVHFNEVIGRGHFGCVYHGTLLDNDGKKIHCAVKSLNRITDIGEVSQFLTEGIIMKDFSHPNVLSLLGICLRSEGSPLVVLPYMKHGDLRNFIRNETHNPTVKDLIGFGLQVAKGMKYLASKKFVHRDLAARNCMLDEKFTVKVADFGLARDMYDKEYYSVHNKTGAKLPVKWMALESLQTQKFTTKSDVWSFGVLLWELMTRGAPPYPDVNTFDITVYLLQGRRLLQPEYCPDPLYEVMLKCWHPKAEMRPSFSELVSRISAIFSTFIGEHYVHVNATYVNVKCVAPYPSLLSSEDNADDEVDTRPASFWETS
# [9] = target: Hepatocyte growth factor receptor (Homo sapiens) (UniProt P08581); settings: at 1 µM
# [10] = target: T2, Muscle, skeletal receptor tyrosine-protein kinase (Homo sapiens) (UniProt O15146); settings: at 0.1 µM;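 also: values are mean inhibition of MuSK from the GSK PKIS kinase screening panel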
# T2 sequence (whole entry): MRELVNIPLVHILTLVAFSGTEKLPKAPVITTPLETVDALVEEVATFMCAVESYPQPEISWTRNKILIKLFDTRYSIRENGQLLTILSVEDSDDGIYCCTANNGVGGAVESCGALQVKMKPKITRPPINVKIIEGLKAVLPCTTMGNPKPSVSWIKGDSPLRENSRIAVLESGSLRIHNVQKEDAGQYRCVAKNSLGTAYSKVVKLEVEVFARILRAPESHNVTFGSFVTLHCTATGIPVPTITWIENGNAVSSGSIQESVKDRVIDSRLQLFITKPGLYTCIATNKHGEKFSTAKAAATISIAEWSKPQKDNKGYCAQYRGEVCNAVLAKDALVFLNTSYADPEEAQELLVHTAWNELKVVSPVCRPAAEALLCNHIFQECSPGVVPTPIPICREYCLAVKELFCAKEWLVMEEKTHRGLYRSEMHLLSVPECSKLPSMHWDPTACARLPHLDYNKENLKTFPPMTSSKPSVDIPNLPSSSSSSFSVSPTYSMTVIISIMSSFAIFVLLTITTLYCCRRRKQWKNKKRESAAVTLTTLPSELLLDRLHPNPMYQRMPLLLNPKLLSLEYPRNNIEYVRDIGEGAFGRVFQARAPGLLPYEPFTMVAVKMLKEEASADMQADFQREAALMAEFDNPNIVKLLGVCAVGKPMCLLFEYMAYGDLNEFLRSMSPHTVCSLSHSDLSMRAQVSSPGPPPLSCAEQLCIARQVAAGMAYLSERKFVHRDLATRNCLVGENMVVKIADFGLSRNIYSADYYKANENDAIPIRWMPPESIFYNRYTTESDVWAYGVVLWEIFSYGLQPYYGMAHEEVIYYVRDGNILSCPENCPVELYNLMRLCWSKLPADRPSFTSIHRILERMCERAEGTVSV
# Chain of Leukocyte tyrosine kinase receptor (Homo sapiens) (P29376 whole entry): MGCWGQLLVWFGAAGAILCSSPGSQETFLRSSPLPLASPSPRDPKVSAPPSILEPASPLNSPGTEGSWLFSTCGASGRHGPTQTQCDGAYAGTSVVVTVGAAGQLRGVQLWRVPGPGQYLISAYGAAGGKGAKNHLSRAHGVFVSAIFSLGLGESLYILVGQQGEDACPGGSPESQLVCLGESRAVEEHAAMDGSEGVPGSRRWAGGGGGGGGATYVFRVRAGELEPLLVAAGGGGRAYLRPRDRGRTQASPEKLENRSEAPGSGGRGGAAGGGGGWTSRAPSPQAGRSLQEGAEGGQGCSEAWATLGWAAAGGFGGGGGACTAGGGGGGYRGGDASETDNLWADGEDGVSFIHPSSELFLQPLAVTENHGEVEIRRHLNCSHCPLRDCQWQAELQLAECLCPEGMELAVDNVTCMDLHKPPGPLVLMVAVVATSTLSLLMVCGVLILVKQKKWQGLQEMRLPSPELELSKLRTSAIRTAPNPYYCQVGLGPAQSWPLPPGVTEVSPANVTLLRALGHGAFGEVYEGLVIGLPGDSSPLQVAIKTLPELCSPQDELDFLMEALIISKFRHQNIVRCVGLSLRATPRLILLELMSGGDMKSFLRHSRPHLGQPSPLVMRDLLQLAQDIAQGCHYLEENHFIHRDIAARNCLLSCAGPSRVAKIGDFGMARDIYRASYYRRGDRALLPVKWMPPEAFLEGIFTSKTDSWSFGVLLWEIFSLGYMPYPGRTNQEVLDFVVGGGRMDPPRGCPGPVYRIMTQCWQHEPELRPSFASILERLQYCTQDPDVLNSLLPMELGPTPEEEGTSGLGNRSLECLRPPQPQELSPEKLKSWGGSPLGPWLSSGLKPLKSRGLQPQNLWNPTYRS
# Chain of Tyrosine-protein kinase Lyn (Homo sapiens) (P07948 2-512 limits assumed): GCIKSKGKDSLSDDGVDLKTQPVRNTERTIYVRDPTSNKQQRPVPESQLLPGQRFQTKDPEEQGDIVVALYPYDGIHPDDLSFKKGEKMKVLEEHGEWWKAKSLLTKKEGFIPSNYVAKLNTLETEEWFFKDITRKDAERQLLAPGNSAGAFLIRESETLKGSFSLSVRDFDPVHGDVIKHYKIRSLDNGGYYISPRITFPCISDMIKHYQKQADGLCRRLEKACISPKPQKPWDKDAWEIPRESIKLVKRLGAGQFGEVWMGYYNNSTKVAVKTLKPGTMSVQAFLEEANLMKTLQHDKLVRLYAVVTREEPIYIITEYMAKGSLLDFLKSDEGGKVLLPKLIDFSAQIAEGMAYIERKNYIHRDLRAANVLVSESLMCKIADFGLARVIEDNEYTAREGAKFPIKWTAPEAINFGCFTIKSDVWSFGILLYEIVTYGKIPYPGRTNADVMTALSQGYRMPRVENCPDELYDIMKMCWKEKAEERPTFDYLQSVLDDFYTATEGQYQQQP
SMILES,inhibition [1],inhibition [2],inhibition [3],inhibition [4],inhibition [5],inhibition [6],inhibition [7],inhibition [8],inhibition [9],inhibition [10]
CN(c1ccc(NC(=O)Nc2c(Cl)cccc2Cl)cc1)c1ccnc(Nc2cccc(CS(C)(=O)=O)c2)n1,1.45%,29.7%,64.8%,27.1%,60.9%,14.6%,29.6%,80.8%,85%,72.8%
COc1cc(N2CCN(C(C)C)CC2)ccc1Nc1nc(Nc2ccc(F)cc2C(=O)NC[C@@H](O)CO)c2cc[nH]c2n1,88.7%,4.36%,9.54%,2.42%,7%,0.94%,3.95%,-1.77%,3.3%,1.43%
Clc1ccc(CNc2nccc(-c3cnn4ncccc34)n2)cc1,0.38%,3.2%,5.62%,1.68%,3.11%,-0.52%,0.99%,2.02%,7.73%,3.18%
NS(=O)(=O)c1ccc(N/N=C2\C(=O)Nc3ccc(-c4cnco4)cc32)cc1,3.37%,3.33%,11.1%,1.68%,8.81%,1.31%,8.19%,6.22%,2.64%,4.18%
O=C1Nc2ccc(I)cc2C1=Cc1cc(Br)c(O)c(Br)c1,9.99%,4.2%,7.49%,2.6%,4.55%,2.32%,2.36%,1.23%,4.15%,1.59%
O=C1Nc2ccccc2/C1=C/Nc1ccc(-n2cncn2)cc1,7.47%,6.77%,21.6%,4.42%,17.3%,1.28%,5.61%,5.14%,13.6%,3.92%
COc1ccc2ncn(-c3cc(O[C@H](C)c4ccccc4Cl)c(C(N)=O)s3)c2c1,2.89%,3.82%,5.65%,2.15%,2.91%,2.41%,4.42%,4.37%,4.23%,2.62%
c1ccc(Oc2ccc(Nc3ncc(-c4ccccc4)o3)cc2)cc1,1.13%,3.36%,2.98%,1.38%,2.09%,0.19%,0.42%,1.79%,7.6%,1.27%
Fc1ccc(-c2ncn(CCCN3CCOCC3)c2-c2ccncc2)cc1,-2.09%,-0.59%,-0.14%,-1%,-0.37%,0.24%,-0.01%,3.89%,-1.62%,-0.13%
COC(=O)Nc1nc2ccc(Sc3ccc(NC(=O)Nc4cc(C(F)(F)F)ccc4F)cc3)cc2[nH]1,-2.11%,5.69%,56.1%,4.04%,49.8%,-0.94%,2.34%,1.57%,36.2%,32.2%
NC(=O)c1cc(-c2ccc(F)cc2)cc(-c2ccncc2)c1N,2.67%,7.55%,9%,5%,5.99%,1.16%,0.38%,3.9%,8.57%,3.05%
COc1cc(Nc2ncc3c(C)nc(-c4cccc(C(F)(F)F)c4)n3n2)cc(OC)c1OC,4.56%,8.46%,27.6%,5.92%,21.9%,1.71%,4.47%,8.25%,9.19%,3.85%
C#Cc1cccc(Nc2ncnc3ccc(OCCCCNCCS(C)(=O)=O)cc23)c1,28.5%,7.93%,26.9%,5.05%,21.8%,2%,5.14%,3.29%,8.4%,1.86%
NC(=O)c1ccc(Oc2nccc(-c3c(-c4ccc(F)cc4)ncn3C3CCNCC3)n2)cc1,4.14%,4.17%,5.34%,1.86%,4.92%,3.18%,6.79%,13.2%,8.14%,3.97%
COc1cccc(/C=N/Nc2ncnc3c2cnn3-c2cccc(OC)c2)c1,4.06%,5.08%,15.3%,3.29%,10.9%,1.87%,2.85%,4.9%,9.96%,1.34%
O=C1NC(=O)C(c2cccc(Cl)c2)=C1Nc1ccc(Cl)c(C(=O)O)c1,2.96%,3.89%,4.02%,2.44%,3.42%,1.12%,-0.64%,1.38%,3.65%,2.04%
NC(=O)Cc1ccccc1Oc1nccc(-c2c(-c3ccc(F)cc3)ncn2C2CCNCC2)n1,2.41%,2.61%,3.78%,1.91%,1.88%,0.54%,3.34%,2.67%,3.24%,2.87%
